Screening data from PubChem.
MCF10A rerep: inducers of DNA re-replication in MCF 10A breast cells. MCF 10A DNA re-replication, Hoechst nuclear intensity, 48 h. Potency, µM (titrated, usually from 46.1 µM), inactives show at the highest dose activity, positive = re-replication, usual class: activators. 350,000 compounds, 2.9% hits. AID 624296; note: potency is the fitted concentration of half-maximal effect; % of control where 0% means no effect; nearly all actives have a fitted effect of over 50% in size
SW480 rerep: induces DNA re-replication in SW480 colon adenocarcinoma cells | SW480 DNA re-replication, Hoechst DNA content imaging, 48 h | 340,000 compounds, 1.8% hits | Potency, µM (series often up to 46.1 µM), for inactives: at the highest dose re-replication activation, actives largely listed as activators; note: potency is the fitted concentration of half-maximal effect; % of control where 0% means no effect; nearly all actives have a fitted effect of over 55% in size
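Quantitative HTS format with DMSO vehicle controls; 48 hr drug incubation at 37 C, then 40 min Hoechst staining and scanning imager measurement at 405 nm excitation.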
IL-1B inflam inh: blocks inflammasome-driven IL-1 beta release. activity change, % at 57.5 µM. 360,000 compounds, 4.7% hits. THP-1 LPS/ATP IL-1B secretion, AlphaLISA, 16 h; active compounds read low; in the data active = activity change below about -50%; inconclusive = mostly about -30% to -49%; note: % is set by controls: 0 for no effect and ±100 for the full control effect
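Secreted IL-1B measured by AlphaLISA bead assay after 16 h compound exposure of THP-1 cells; compounds (final up to 57.5 uM) added 1 h before LPS (250 ng/mL) and ATP (1.25 mM) stimulation; lower signal means less secretion.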
ATXN viability: reduces viability in counter-screen for ATXN expression inhibitors. 400,000 compounds, 0.49% hits. Potency, µM (highest dose often 56.7 µM), most hits filed as cytotoxic. S2 cells (HEK-293 line with an ATXN2-luciferase reporter) viability, CellTiter-Fluor protease fluorescence, 24 h; note: potency is the fitted concentration of half-maximal effect; nearly all actives have a fitted effect of over 40% in size
ATXN2 expr inh: inhibitors of ATXN2 expression; Potency, µM (doses to about 57 µM), for inactives: at the top dose activity change, negative = inhibition, most hits filed as inhibitors; HEK-293 ATXN2-luciferase reporter, luminescence, 24 h; 360,000 compounds, 0.72% hits; AID 1745845; note: potency is the fitted concentration of half-maximal effect; % is set by controls: 0 for no effect and ±100 for the full control effect; nearly all actives have a fitted effect of over 55% in size
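ATXN2-luciferase reporter cells (luciferase flanked by upstream and downstream ATXN2 gene portions) were treated 24 h at 37 °C with compounds at up to 57 uM. SteadyGlo luminescence gave expression; GF-AFC fluorescence gave viability.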
PINK1 modulator: changes PINK1 expression. PINK1 immunofluorescence, high-content cytometry, 24 h. Potency, µM (doses to about 76.6 µM), for the others: at the top dose activation (PINK1 increase), usual class: activators. 410,000 compounds, 0.2% hits; active = well fitted activation curve with a large enough effect; inconclusive = small, poorly fitted or top-dose-only effect; cell line not stated here; note: potency is the fitted concentration of half-maximal effect; % of control where 0% means no effect; nearly all actives have a fitted effect of over 65% in size
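PINK1 protein level read as immunofluorescence by microplate cytometer in a fixed, stained stable cell line after 24 h exposure to five compound concentrations, with CCCP as control.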
The depositor's hits bear a star; [ ] = another dose, or the depositor's remark. Rows were chosen to be rich in hits. Some 7.1% of all compounds tested hit in one or more screens of this group. Unless noted, calls come from the whole dose curve; as a rule, active = well fitted curve in the direction sought with a large enough effect; inconclusive = small, poorly fitted or top-dose-only effect, or another doubt; inactive = no such curve, though single readings can be large; an effect the other way counts as inactive or inconclusive.

Screening COc1cc(NC(=O)C(CC(C)C)N2Cc3ccccc3C2=O)cc(OC)c1 (configuration not stated) returned PINK1 modulator 3%.
For COc1ccc(NS(=O)(=O)c2cccc(C(=O)N/N=C/c3c(F)c(F)c(F)c(F)c3F)c2)cc1 the results were MCF10A rerep 18µM*, SW480 rerep inconclusive, IL-1B inflam inh 0, ATXN viability inconclusive, ATXN2 expr inh inconclusive and PINK1 modulator 6%.
Screening Cc1ccc(C)c(S(=O)(=O)N2CCN(Cc3ccc(O)c4ncccc34)CC2)c1 returned MCF10A rerep inconclusive, SW480 rerep inconclusive, IL-1B inflam inh 103, ATXN viability inactive, ATXN2 expr inh 8.9µM* and PINK1 modulator -1%.
`Cc1cccc(C(=O)NCCC(=O)Nc2ccc(F)c([N+](=O)[O-])c2)c1` gave MCF10A rerep -3%, SW480 rerep 3%, IL-1B inflam inh -64*, ATXN viability inactive, ATXN2 expr inh -19% and PINK1 modulator -1%.
Screening C=CC[C@H](CC(=O)N(CCO)Cc1ccccc1)C(=O)N[C@H](COC(=O)[C@@H](CC=C)CC(=O)OC(C)(C)C)Cc1c[nH]c2ccccc12 returned MCF10A rerep inconclusive, SW480 rerep 12%, IL-1B inflam inh -65*, ATXN viability 13µM*, ATXN2 expr inh 22µM* and PINK1 modulator -1%.
Screening COc1ccc(C(=O)Nc2ccc(Cl)c(S(=O)(=O)Nc3ccccc3OC)c2)cc1 returned MCF10A rerep 9%, SW480 rerep 3%, IL-1B inflam inh -1, ATXN viability inactive, ATXN2 expr inh inconclusive and PINK1 modulator 2%.
For COc1ccc(CCNC(=O)c2cnc3ccc(C)cn3c2=O)cc1 the results were ATXN viability inactive, ATXN2 expr inh -2% and PINK1 modulator -1%.
Screening COC(=O)c1ccc(/C=N/NC(=S)NC(C)C)cc1 returned MCF10A rerep inconclusive, SW480 rerep 16µM*, IL-1B inflam inh -7, ATXN viability inactive, ATXN2 expr inh 4% and PINK1 modulator 0%.
For Cc1cccc(OCCN2C(=O)C(=O)c3cc(C)ccc32)c1 the results were MCF10A rerep 18µM*, SW480 rerep inconclusive, IL-1B inflam inh inconclusive, ATXN viability inconclusive, ATXN2 expr inh 32% and PINK1 modulator 17%.
Screening Cc1cc(/C=C2/NC(=O)N(c3ccccc3)C2=O)c(C)n1-c1cccnc1 returned MCF10A rerep -7%, SW480 rerep 24%, IL-1B inflam inh -83*, ATXN viability inactive and PINK1 modulator -1%.
`COc1ccc2c(c1)cc1c(=O)n(CC(=O)NC3CCCCC3)nc(C)n12` gave ATXN viability inactive, ATXN2 expr inh 5% and PINK1 modulator 1%.
For c1cc(-c2nnc3n2CCCCC3)ccn1 the results were MCF10A rerep 0%, SW480 rerep -1%, IL-1B inflam inh 6, ATXN viability inactive, ATXN2 expr inh 5% and PINK1 modulator -3%[38.3 µM].
For COc1cccc(-c2cc(C(=O)NCc3ccccc3)[nH]n2)c1 the results were PINK1 modulator 0%.
`O=C(CCl)N1c2ccccc2SCC1c1ccccc1` (configuration not stated) gave MCF10A rerep 7.3µM*, SW480 rerep 15µM*, IL-1B inflam inh -105*, ATXN viability 20µM*, ATXN2 expr inh inconclusive and PINK1 modulator -2%.
For O=C(C[n+]1cc(Br)cc2ccccc21)c1ccc(Cl)cc1 the results were MCF10A rerep inconclusive, SW480 rerep 10%, IL-1B inflam inh -9, ATXN viability inactive, ATXN2 expr inh 28% and PINK1 modulator 14µM*.
C/C(=N\N(Cc1ccccc1)c1ccccc1)c1cccnc1 was read as MCF10A rerep 4%, SW480 rerep -3%, IL-1B inflam inh -51*, ATXN viability inconclusive, ATXN2 expr inh 21% and PINK1 modulator 12%.
For COc1ccc(-c2nnc(SCC(=O)Nc3cc(OC)ccc3OC)nc2-c2ccc(OC)cc2)cc1 the results were PINK1 modulator 0%.
Screening CCN(CC)CCNC(=O)c1cc(Nc2ccc(OC)c(OC)c2)nc2ccccc12 returned MCF10A rerep 0%, SW480 rerep 29%, IL-1B inflam inh -58*, ATXN viability inactive, ATXN2 expr inh -17% and PINK1 modulator 0%.
`COC(=O)CSc1nnc(C2COc3ccccc3O2)n1-c1ccccc1` (configuration not stated) gave MCF10A rerep 21µM*, SW480 rerep 23%, IL-1B inflam inh 23, ATXN viability inactive and ATXN2 expr inh 15%.
COC(=O)c1cc(Cl)ccc1NC(=O)Cn1c(C)cc(C)c(C#N)c1=O was read as ATXN viability inactive, ATXN2 expr inh 1% and PINK1 modulator 1%.
For CCc1ccc2oc(-c3cccc(NC(=O)c4cc5ccccc5o4)c3)nc2c1 the results were ATXN viability inactive, ATXN2 expr inh 80% and PINK1 modulator -1%.
`Cc1ccc(-c2nnc3ccccc3c2C(=O)Nc2ccc(C)c(F)c2)cc1` gave PINK1 modulator 0%.
For CC(C)(C)OC(=O)N1CCC(c2c(C(=O)Nc3ccc4c(c3)OCCO4)cnn2-c2ccc(F)cc2F)CC1 the results were PINK1 modulator 0%.
`O=C(OCN1C(=O)c2ccccc2C1=O)c1cc(S(=O)(=O)N2CCOCC2)ccc1F` gave MCF10A rerep 4%, SW480 rerep -3%, IL-1B inflam inh -57*, ATXN viability inactive, ATXN2 expr inh 4% and PINK1 modulator 5%.
Screening CC(C)CC(=O)/C(=C/c1ccc(N(C)C)cc1)n1cncn1 returned MCF10A rerep -1%, SW480 rerep -1%, IL-1B inflam inh 3, ATXN viability inactive, ATXN2 expr inh -8% and PINK1 modulator 2%.
Screening Cc1ccc(Cn2c(=N)c(C(=O)NC3CCCCC3)cc3c(=O)n4ccccc4nc32)cc1 returned MCF10A rerep 2.6µM*, SW480 rerep 2.3µM*, IL-1B inflam inh 6, ATXN viability inactive, ATXN2 expr inh -3% and PINK1 modulator inconclusive.
COc1ccc(Cn2c(=N)c(C(=O)NCC3CCCO3)cc3c(=O)n4ccccc4nc32)cc1 (configuration not stated) was read as MCF10A rerep 15µM*, SW480 rerep inconclusive, IL-1B inflam inh -18, ATXN viability inactive, ATXN2 expr inh 0% and PINK1 modulator -1%.
